Records with an inconclusive call do not appear. Calls of active or inactive are those of the source. Unless noted, calls follow the shape of the dose curve; as a rule, active = well fitted curve in the direction sought with a large enough effect; inconclusive = small, poorly fitted or top-dose-only effect, or another doubt; inactive = no such curve, though single readings can be large; an effect the other way counts as inactive or inconclusive.

The target of assay [1] is Peptidyl-prolyl cis-trans isomerase NIMA-interacting 1 (Homo sapiens) (UniProt Q13526). Kind of assay: qHTS Validation Assay to Find Inhibitors of Pin1 (AID 504536; active = well fitted inhibition curve with a large enough effect in the polarisation, with a control signal flat, not every such curve was filed as active; the % refers to the polarisation). The conditions noted are these: Pin1 fluorescence polarization peptide binding assay; series mostly up to 57.5 µM. In a few lines:
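Fluorescence polarization competition: compounds (titration) displace HiFluor-488-labeled Pin1-1b peptide from Pin1 (0.3 uM final) in pH 7.5 HEPES buffer with DTT, 10 min at room temperature; %Activity normalized to no-enzyme wells, curves fitted.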
Background: Quantitative high-throughput screening tests each substance at several concentrations.

Assay [2] deals with Phosphoglycerate kinase, glycosomal (Trypanosoma brucei brucei) (UniProt P07378). Kind of assay: qHTS Validation Assay to Find Inhibitors of Phosphoglycerate Kinase (AID 504547). Particulars: enzymatic PGK inhibition, coupled luminescence read-out; series mostly up to 57.5 µM. In a few lines:
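Luminescence end-point (Kinase-Glo Plus, 10 min) after a 60 min room-temperature coupled reaction. GAPDH at 100nM final supplies 1,3-BPG to PGK. Buffer: 100mM TEA pH 7.6, 5mM MgCl2, 0.01% Tween-20. Wells lacking PGK served as controls.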

The target in assay [3] is phosphoglycerate mutase (Leishmania major) (UniProt Q4Q090). Nature of the assay: qHTS Validation Assay to Find Inhibitors of Phosphoglycerate Mutase (AID 504548). The conditions noted are these: biochemical enzyme activity; Potency: inhibition qHTS; series mostly up to 57.5 µM. In a few lines:
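Luminescent end-point read-out via Kinase-GloPlus after a 10-minute development. Reaction: 1.25nM Leishmania major PGAM with substrate and compound, 45 minutes at room temperature in TEA buffer (pH 7.6) with MgCl2 and Tween-20.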

Assay [4] can be described thus: Inducers of the Endoplasmic Reticulum Stress Response (ERSR) in human glioma: Validation (AID 504836). Particulars: human glioma cells, ER stress response reporter; series mostly up to 38.3 µM. In short, it runs like this: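 ERSR induction read as luciferase luminescence (Bright-Glo, 10 min at room temperature) in stably transfected human U87-MG glioma cells exposed to compounds for 16 h, using GRP78 as sensor.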

For assay [5], the target named is Ubiquitin carboxyl-terminal hydrolase 1 (Homo sapiens) (UniProt O94782). Kind of assay: Inhibitors of USP1/UAF1: Pilot qHTS (AID 504865).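 Also: rhodamine fluorescence freed from ubiquitin-rhodamine substrate followed over time; top concentration of the series differs between compounds; nearly all actives have a fitted effect of over 35% in size.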 Particulars: purified USP1/UAF1, Ub-rhodamine cleavage fluorescence; series mostly up to 114 µM. In short, it runs like this:
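1nM USP1/UAF1 + cpd, 15 min RT; start w/ Ub-Rho 150nM final; kinetic FL 480/540 nm, 6 reads q60 s. Buffer 50mM HEPES pH 7.8, 0.5mM EDTA, 1mM TCEP, 0.01% Tween-20, 0.1 mg/ml BSA.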

Assay [6] is described as follows: qHTS for Inhibitors of ATXN expression: Validation of Cytotoxic Assay (AID 588349). The conditions noted are these: cytotoxicity counter-screen for ATXN expression inhibitors, cell viability; series mostly up to 57.1 µM. In short, it runs like this: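 Titrated compounds are added to cultured HEK293 cells, which are then held at 37 degrees C for 72 hr; loss of intracellular ATP, measured with CellTiter Glo, indicates toxicity.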

Assay [7] can be described thus: qHTS for Inhibitors of ATXN expression: Validation (AID 588378). Also: nearly all actives have a fitted effect of over 75% in size. Also: potency is read from the fitted curve at half-maximal effect. Particulars: cell-based ATXN2 expression reporter assay, luminescence; series mostly up to 57.1 µM. In a few lines: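 Cells: HEK293-ATXN2-FFLuc, phenol-red free DMEM, 2 h attachment. Compound pin-transfer, 24 h, 37 degrees C, 5% CO2. CellTiter-Fluor 30 min, Ex405/Em525; Bright-Glo 5 min, luminescence 2 s exposure.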

The target in assay [8] is Galactokinase (Homo sapiens) (UniProt P51570). Nature of the assay: qHTS Validation Assay for Inhibitors of Human Galactokinase (GALK) (AID 493189). The conditions noted are these: purified human GALK enzyme activity, qHTS 7-point titration; series mostly up to 57.5 µM. In short, it runs like this:
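Luminescence from leftover ATP (Kinase-Glo Plus, 10 min) served as read-out after a 1 h room-temperature reaction of 5 nM GALK, 100 uM galactose and 35 uM ATP at pH8.0.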

Assay [9] addresses DNA dC->dU-editing enzyme APOBEC-3G (Homo sapiens) (UniProt Q9HC16). Nature of the assay: qHTS for inhibitors of Vif-A3G interactions: Validation (AID 588379). Particulars: Vif-A3G protein interaction assay; series mostly up to 46.1 µM. In a few lines: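 Yellow fluorescence (Ex 488, Em 500-530) of Vif-coexpressing HeLa A3G-eYFP cells, scanned by Acumen cytometer, reports blocked A3G degradation. Cells plated at 700/well overnight at 37 deg C before compound addition, then a further overnight compound incubation at 37 deg C.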

Assay [10] in a line: Validation screen for small molecules that induce DNA re-replication in SW480 colon adenocarcinoma cells (AID 504364). The conditions noted are these: DNA re-replication phenotype (high-content imaging); series mostly up to 46.1 µM. In short, it runs like this:
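Image-based qHTS: compounds were incubated with SW480 cells for 48 hr, nuclei stained with Hoechst, and per-nucleus fluorescence intensity scanned to flag cells with excess DNA content.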

Galactokinase (Homo sapiens), sequence (P51570 whole entry, looked up): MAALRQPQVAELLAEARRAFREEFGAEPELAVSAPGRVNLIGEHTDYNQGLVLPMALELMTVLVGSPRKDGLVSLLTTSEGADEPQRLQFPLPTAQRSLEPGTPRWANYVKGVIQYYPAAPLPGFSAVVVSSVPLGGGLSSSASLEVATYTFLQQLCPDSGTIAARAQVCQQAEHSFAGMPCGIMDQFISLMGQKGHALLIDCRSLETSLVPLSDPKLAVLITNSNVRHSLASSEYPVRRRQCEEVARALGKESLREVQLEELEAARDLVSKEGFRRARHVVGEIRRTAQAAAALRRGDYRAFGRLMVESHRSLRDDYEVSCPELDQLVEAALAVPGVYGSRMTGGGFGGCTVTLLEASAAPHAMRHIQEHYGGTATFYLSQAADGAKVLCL
Peptidyl-prolyl cis-trans isomerase NIMA-interacting 1 (Homo sapiens), sequence (Q13526 whole entry, looked up): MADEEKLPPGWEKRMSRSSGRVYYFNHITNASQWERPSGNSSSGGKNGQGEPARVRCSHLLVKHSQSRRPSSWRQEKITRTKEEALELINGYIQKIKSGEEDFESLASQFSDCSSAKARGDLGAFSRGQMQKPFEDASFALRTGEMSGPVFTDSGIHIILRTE
phosphoglycerate mutase (Leishmania major), sequence (Q4Q090 1-553): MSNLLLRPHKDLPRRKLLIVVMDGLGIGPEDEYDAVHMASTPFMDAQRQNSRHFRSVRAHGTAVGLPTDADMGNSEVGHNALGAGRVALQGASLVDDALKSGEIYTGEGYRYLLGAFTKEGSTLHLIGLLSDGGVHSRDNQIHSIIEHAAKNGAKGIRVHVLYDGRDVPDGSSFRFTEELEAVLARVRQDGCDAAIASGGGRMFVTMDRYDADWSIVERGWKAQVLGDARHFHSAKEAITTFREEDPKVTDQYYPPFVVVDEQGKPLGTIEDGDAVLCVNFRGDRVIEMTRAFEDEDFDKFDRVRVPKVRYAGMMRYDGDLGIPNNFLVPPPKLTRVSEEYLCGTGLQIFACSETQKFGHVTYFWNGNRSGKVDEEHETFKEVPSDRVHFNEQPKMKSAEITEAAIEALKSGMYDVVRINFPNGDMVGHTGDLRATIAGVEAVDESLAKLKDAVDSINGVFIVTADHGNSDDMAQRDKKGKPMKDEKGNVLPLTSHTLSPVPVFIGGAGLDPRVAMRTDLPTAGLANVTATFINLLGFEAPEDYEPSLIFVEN
Phosphoglycerate kinase, glycosomal (Trypanosoma brucei brucei), sequence (P07378 whole entry, looked up): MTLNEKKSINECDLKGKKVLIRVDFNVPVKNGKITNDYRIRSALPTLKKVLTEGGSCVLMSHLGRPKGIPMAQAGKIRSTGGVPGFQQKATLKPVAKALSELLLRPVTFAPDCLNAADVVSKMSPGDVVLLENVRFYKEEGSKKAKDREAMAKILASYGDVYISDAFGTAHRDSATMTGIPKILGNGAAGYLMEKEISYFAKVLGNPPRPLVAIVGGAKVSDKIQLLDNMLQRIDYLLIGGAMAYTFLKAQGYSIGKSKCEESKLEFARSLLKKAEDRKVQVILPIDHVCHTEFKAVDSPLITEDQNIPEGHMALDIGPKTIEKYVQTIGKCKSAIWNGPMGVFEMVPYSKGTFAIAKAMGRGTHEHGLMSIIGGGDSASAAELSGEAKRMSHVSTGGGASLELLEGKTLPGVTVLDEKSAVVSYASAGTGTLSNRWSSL
Ubiquitin carboxyl-terminal hydrolase 1 (Homo sapiens), sequence (O94782 whole entry, looked up): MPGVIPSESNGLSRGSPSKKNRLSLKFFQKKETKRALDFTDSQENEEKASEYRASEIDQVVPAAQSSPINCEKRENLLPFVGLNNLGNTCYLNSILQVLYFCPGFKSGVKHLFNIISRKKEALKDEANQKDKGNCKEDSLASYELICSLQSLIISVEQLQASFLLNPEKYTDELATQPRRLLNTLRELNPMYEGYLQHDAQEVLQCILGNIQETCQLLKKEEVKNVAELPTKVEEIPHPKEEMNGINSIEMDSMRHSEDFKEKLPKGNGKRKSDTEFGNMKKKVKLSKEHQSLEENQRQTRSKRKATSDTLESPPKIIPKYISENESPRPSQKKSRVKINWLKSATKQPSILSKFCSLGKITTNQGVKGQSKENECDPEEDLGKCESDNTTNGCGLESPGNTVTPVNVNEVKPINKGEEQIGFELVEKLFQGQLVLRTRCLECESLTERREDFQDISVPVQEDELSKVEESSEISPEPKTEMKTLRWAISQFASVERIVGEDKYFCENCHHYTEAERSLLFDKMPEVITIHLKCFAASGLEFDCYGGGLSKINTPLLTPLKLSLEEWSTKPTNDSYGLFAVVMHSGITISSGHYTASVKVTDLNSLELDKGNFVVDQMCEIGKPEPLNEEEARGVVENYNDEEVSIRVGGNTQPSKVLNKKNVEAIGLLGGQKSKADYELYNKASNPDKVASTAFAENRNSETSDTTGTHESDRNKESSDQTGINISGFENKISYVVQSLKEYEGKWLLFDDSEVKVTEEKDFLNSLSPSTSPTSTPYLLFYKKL
DNA dC->dU-editing enzyme APOBEC-3G (Homo sapiens), sequence (Q9HC16 whole entry, looked up): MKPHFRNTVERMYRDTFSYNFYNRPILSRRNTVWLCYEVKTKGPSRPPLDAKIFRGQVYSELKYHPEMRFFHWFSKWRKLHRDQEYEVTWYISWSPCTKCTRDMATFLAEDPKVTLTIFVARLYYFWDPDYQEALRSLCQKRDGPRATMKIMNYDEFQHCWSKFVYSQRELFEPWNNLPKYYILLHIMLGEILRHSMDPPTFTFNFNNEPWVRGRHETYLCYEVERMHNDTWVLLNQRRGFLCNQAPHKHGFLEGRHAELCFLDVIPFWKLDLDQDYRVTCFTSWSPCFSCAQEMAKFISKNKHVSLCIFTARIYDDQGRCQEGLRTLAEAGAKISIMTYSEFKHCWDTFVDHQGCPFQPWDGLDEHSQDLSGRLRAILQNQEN

Consider `C[N+]1(C)CCc2cc3c(cc2[C@H]1[C@@H]1OC(=O)c2c1ccc1c2OCO1)OCO3`, for which the Potency entry in assay [1], in assay [2], in [3], in assay [5], in assay [6] and in [7] was “inactive” in each case. Moreover, the outcome in assay [4] was inactive.

Consider `c1ccc2c(c1)[I+]c1ccccc1-2`, for which the result in [8], in [4] and in assay [9] was inactive. The Potency entry in [1], in assay [3] and in [5] was “inactive” in each case.

For `O=[N+]([O-])c1cc(O)c(O)c([N+](=O)[O-])c1`, the result in assay [8] and in [9] was inactive. Moreover, the Potency result in assay [10], in [1], in assay [3], in assay [5] and in [7] was “inactive” throughout.

Regarding `CC(C)NP(=O)(NC(C)C)OP(=O)(NC(C)C)NC(C)C`, the result in assay [8] and in assay [4] was inactive. Moreover, the Potency entry in assay [1], in assay [3], in [5], in assay [6] and in [7] was “inactive” throughout.

Turning to `C[N+]1(C)C2CCC1CC(OC(=O)c1c[nH]c3ccccc13)C2` (configuration not stated), the compound was classed as inactive in assay [8] and in assay [4]. In addition, the Potency entry in assay [1], in [2], in [3], in assay [5], in assay [6] and in assay [7] was “inactive” each time.

As to `CCn1cnc2c(Nc3cccc(Cl)c3)nc(N[C@@H]3CCCC[C@@H]3N)nc21`, in assay [8], the outcome was inactive. The Potency entry in assay [2], in assay [3] and in [5] was “inactive” each time. Further, the Potency in assay [7] is 2510 nM (active).

On to `CC(C)(O)[C@@H]1C2OC(=O)[C@@H]1[C@]1(O)C[C@H]3O[C@]34C(=O)O[C@H]2[C@]14C` (tested in a mixture with another compound), for which the Potency entry in assay [1], in assay [2], in [3], in [5], in assay [6] and in assay [7] was “inactive” each time. Moreover, the outcome in assay [4] was inactive.

These data come from PubChem BioAssay (NCATS).
